Assay results: PubChem BioAssay AID2284344 (EPA ToxCast)
Records with an inconclusive call do not appear. The source made the active and inactive calls. How the source made its calls: active means hit-call score of the fitted dose curve at least 0.9, where 1 is the maximum; inconclusive means response in the unintended direction; inactive means score below 0.9.

system: frog Peroxisome Proliferator-activated Receptor-alpha (PPARa), gene 398843; assay: ATG_frPPARa_EcoTox2: Attagene TRANS-FACTORIAL EcoTox-2 HepG2 Assay for frog Peroxisome Proliferator-activated Receptor-alpha (PPARa)
Description: ATG_EcoTox2 is a cell-based, multiplexed assay created by modifying the existing Attagene TRANS-FACTORIAL system to include a panel of nuclear receptors from some or all the following species: human (Homo sapiens), african clawed frog (Xenopus laevis), rainbow trout (Oncorhynchus mykiss), japanese medaka (Oryzias latipes), and zebrafish (Danio rerio). The ECOTOX2-FACTORIAL format uses HepG2, a human liver cell line, with measurements taken at 24 hours after chemical dosing in a 24-well plate. ATG_frPPARa_EcoTox2 is one of 29 assay components calculated in the ATG_EcoTox2 assay. It is designed to make measurements of mRNA induction, a form of inducible reporter, as detected with fluorescence intensity signals by Reverse transcription polymerase chain reaction (RT-PCR) and Capillary electrophoresis technology.The assay endpoint ATG_frPPARa_EcoTox2 was analyzed in the positive analysis fitting direction relative to DMSO as the negative control and baseline of activity. Using a type of inducible reporter, measures of mRNA for gain-of-signal activity can be used to understand the reporter gene at the transcription factor-level as they relate to the gene PPARa. Furthermore, this assay endpoint can be referred to as a primary readout, because this assay has produced multiple assay endpoints where this one serves a reporter gene function. To generalize the intended target to other relatable targets, this assay endpoint is annotated to the nuclear receptor intended target family, where the subfamily is non-steroidal.
Human liver HepG2 cells are transiently transfected with multiple reporter transcription units (MRTUs) in 6-well plates using FuGene 6 reagent (Roche; 3 ml FuGene/1 mg DNA). The MRTU constructs are regulated by a cis-regulating element (promoter). Each RTU expresses a GAL4-UAS that regulates the transcription of a nearby target reporter gene sequence. A major difference between the CIS and TRANS system is that in CIS activities of endogenous TFs are measured, whereas the TRANS assay evaluates changes in activities of exogenous, chimeric NR-Gal4 proteins. […] At the end of 24 hour incubation, total RNA was isolated using TriZol reagent (Invitrogen). The isolated RNA is then reverse-transcribed using oligo(dT) primer and Mo-MLV reverse transcriptase (Invitrogen) with DNAse I (Ambion) treatment for 30 min. The one-tenth of the produced cDNA was amplified by PCR using Taq DNA polymerase (Invitrogen) and two reporter sequence-specific primers. The PCR products were fluorescently labeled by primer extension with 6-arboxyfluorescein (6-FAM) 5'-labeled reporter sequence-specific primer (2 min at 95 C, 20 s at 68 C and 10 min at 72 C) and these products were digested with 5U of HpaI (New England Biolabs) for 2h at 37 C. The fragments were purified using Qiaquick PCR columns (Qiagen), analyzed on an ABI 3130xL genetic analyzer (Applied Biosystems) with peak positions identified by using a set of X-rhodamine (ROX)-labeled MapMarker1000 molecular weight standards (BioVentures). The raw capillary electrophoresis data was processed using Attagraph software (Attagene).

SMILES | outcome | AC50
C[C@]12C=CC(=O)C=C1CC[C@@H]1[C@@H]2C(=O)C[C@@]2(C)[C@H]1CC[C@]2(O)C(=O)CO | inactive | 
Cc1cccc(Nc2cc(Cl)nc(SCC(=O)O)n2)c1C |  | 11.9 µM (active)
Cc1ccc(C)c(OCCCC(C)(C)C(=O)O)c1 |  | 50 µM (active)
CN(CCOc1ccc(CC2SC(=O)NC2=O)cc1)c1ccccn1 (stereo not drawn) |  | 8.4 µM (active)
C=C(c1ccc(C(=O)O)cc1)c1cc2c(cc1C)C(C)(C)CCC2(C)C | inactive | 
CC(C)(Oc1ccc(Cl)cc1)C(=O)O | inactive | 
CC(C)OC(=O)C(C)(C)Oc1ccc(C(=O)c2ccc(Cl)cc2)cc1 | inactive | 
CC(c1cc2ccccc2s1)N(O)C(N)=O (stereo not drawn) | inactive | 
C[C@@H]1C[C@H]2[C@@H]3CCC4=CC(=O)C=C[C@]4(C)[C@@]3(F)[C@@H](O)C[C@]2(C)[C@@]1(O)C(=O)COP(=O)(O)O | inactive | 
CC(C)(Oc1ccc(CCNC(=O)c2ccc(Cl)cc2)cc1)C(=O)O |  | 23.6 µM (active)
Cc1c(C)c2c(c(C)c1O)CCC(C)(COc1ccc(CC3SC(=O)NC3=O)cc1)O2 (stereo not drawn) | inactive | 
Cc1nc(-c2ccc(C(F)(F)F)cc2)sc1C(=O)NCc1ccc(OC(C)(C)C(=O)O)cc1 |  | 0.0823 µM (active)
CC(C)(Oc1ccc(C2CC2(Cl)Cl)cc1)C(=O)O (stereo not drawn) |  | 113 µM (active)
